High-throughput results from PubChem BioAssay.
A selection: hits, their analogues and other compounds. The true share with any hit is near 4.2%.
Sfp inh: qHTS Assay for Inhibitors of Bacillus subtilis Sfp phosphopantetheinyl transferase (PPTase). Potency, µM, inactives show largest response in the series, negative = inhibition, most hits filed as inhibitors. Biochemical Sfp PPTase activity, qHTS. AID 1490, 2009. 310,000 compounds, 3.5% hits;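 further: the enzyme is Sfp with the accession as filed and its product quenches rhodamine fluorescence; 0% = enzyme reaction without inhibitor and -100% = no enzyme wells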
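Sfp 15 nM + cpd, 15 min RT; start w/ rhodamine-CoA 5 uM, BHQ-2-YbbR 12.5 uM (final); 50 mM Hepes pH 7.6, 10 mM MgCl2, 0.01% NP-40, 0.01% BSA; read 525/598 nm at 0 and 30 min.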
PLK1 PBD block: qHTS for Inhibitors of PLK1-PDB (polo-like kinase 1 - polo-box domain): Primary Screen. 360,000 compounds, 2.8% hits. Serine/threonine-protein kinase PLK1 (Homo sapiens), P53350. Plk1 PBD binding of FITC phosphopeptide, fluorescence polarization. Potency, µM, for inactives: max response, negative = inhibition, hits mostly inhibitors; further: series mostly up to about 57 µM; nearly all actives have a fitted effect of over 65% in size
ALOX12 inh: Primary qHTS assay for inhibitors of human arachidonate 12S-lipoxygenase (ALOX12): Round 2; Potency, µM (titrated, usually from 108 µM), inactives show at the highest dose activity change, negative = inhibition, hits mostly inhibitors; purified 12hLO, xylenol orange hydroperoxide absorbance; AID 1671190, 2021; 580,000 compounds, 1.1% hits; Polyunsaturated fatty acid lipoxygenase ALOX12 (Homo sapiens), P18054
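Purified human 12hLO at 150 nM in 25 mM Hepes, 0.01% Triton X-100, pH 7.0, preincubated 15 min at room temperature with compound. Reaction started with 40 uM arachidonic acid, 30 min at room temperature. Hydroperoxide measured by Fe-xylenol orange, 573/405 nm absorbance ratio.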
VDR inh: Inhibitors of the vitamin D receptor (VDR): qHTS; 400,000 compounds, 0.93% hits; Potency, µM, for the others: max response, negative = inhibition, actives largely listed as inhibitors; VDR-SRC2-3 peptide fluorescence polarization, 2 h; Vitamin D3 receptor (Homo sapiens), P11473; AID 504847, 2011
Target sequence (P11473 whole entry, looked up): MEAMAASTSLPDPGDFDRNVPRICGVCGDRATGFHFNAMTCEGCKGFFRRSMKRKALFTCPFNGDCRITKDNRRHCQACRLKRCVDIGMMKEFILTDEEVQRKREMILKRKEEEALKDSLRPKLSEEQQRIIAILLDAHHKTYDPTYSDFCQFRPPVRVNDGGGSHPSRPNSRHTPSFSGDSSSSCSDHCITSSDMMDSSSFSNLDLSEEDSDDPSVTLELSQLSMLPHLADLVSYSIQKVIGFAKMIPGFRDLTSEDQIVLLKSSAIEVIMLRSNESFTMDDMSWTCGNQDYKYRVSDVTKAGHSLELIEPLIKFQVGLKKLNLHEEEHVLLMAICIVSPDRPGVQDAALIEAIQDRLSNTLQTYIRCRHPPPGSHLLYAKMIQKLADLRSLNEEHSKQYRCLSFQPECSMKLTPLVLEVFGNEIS
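The screen uses fluorescence polarization to detect compounds that interfere with recruitment of the SRC2-3 coactivator peptide to VDR; plates are read after 2 h at room temperature.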
Starred values were filed as active, the others as inactive; ? = inconclusive; nt = not tested or not shown; [ ] = remark or other dose. The call rests on the fitted dose curve; in most records, active means well fitted curve in the direction sought with a large enough effect; inconclusive means small, poorly fitted or top-dose-only effect, or another doubt; inactive means no such curve, though single readings can be large; an effect the other way counts as inactive or inconclusive. Unless noted, on the % scale 0 is the no-effect control and ±100 the full control effect; potency means the concentration at half of the fitted maximal effect.

SMILES	Sfp inh	PLK1 PBD block	ALOX12 inh	VDR inh
CN=C1C([N+](=O)[O-])=CC=C2C1=NC1(CCCCC1)N2O	8.91µM*	-4.6%	-31.7%	3.9%
CCOc1ccc(-n2c(-c3ccco3)n[nH]c2=S)cc1	50.1µM*	-7.2%	?	-0.2%
O=C(OCCC1Oc2cccnc2NC1=O)c1ccc(Cl)cc1 (stereo not given)	9.7%	-17.5%	6.7%	-14.9%
COc1ccc(C)cc1S(=O)(=O)N1CCOCC1	12.2%	18.9µM*	27.8%	-24.8%
CCOC(=O)NC1(NCc2ccccc2)Oc2ccccc2O1	50.1µM*	-0.2%	-14.2%	13.6%
COCCN1C(=O)Cc2ccccc2C1C(=O)NCc1cc(F)ccc1F (stereo not given)	nt	nt	17.4%	nt
O=C(/C=C/c1ccco1)Oc1ccc(Sc2ccc(OC(=O)/C=C/c3ccco3)cc2)cc1	nt	nt	11.2µM*	nt
Cc1cc(C)cc(NS(=O)(=O)c2csc(C(N)=O)c2)c1	7.5%	-7.2%	20.9%	-3.5%
CN(C)CCN=Cc1c(O)n(Cc2ccc3c(c2)OCO3)c(=O)c2ccccc12	6.8%	-11.1%	8.0%	-14.9%
CCN(CC)S(=O)(=O)c1ccc(O)c(NC(=O)COc2ccc(S(=O)(=O)N3CCOCC3)cc2)c1	nt	23.8µM*	?	?
Cc1ccc(C(=O)NCCCNC(=O)c2nc3ccccc3c(=O)[nH]2)cn1	nt	nt	18.5%	nt
Cc1cc2cc(C(c3nnnn3Cc3ccccc3)N3CCc4ccccc43)c(=O)[nH]c2cc1C (stereo not given)	35.5µM*	-6.3%	?	6.7%
CC(C)NC(=O)c1ccccc1OCC1CCCN(Cc2ccncc2F)C1 (stereo not given)	nt	nt	-10.2%	nt
COc1ccc(/C=C2\SC(=O)N(CCCC(=O)Nc3cc(Cl)ccc3C(=O)O)C2=O)cc1	nt	-24.4%	35.5µM*	-17.0%
Cc1ccc(NC(=O)CSc2nc3ccccc3c(=O)n2CCCC(=O)NCC2CCCO2)cc1 (stereo not given)	8.3%	26.7µM*	-17.9%	-21.0%
FC(F)(F)c1ccccc1-c1nc(NC2CC2)c2ccccc2n1	14.1%	nt	?	-7.3%
CCCOc1cc(N)ccc1C(=O)OCCN(CC)CC	19.1%	-11.7%	-26.9%	-2.1%
COc1ccc(OC)c(-c2csc(N(CC3CCCO3)C(=O)C3CCCCC3)n2)c1 (stereo not given)	7.9%	16.8µM*	-1.8%	?
CN(O)/C=C/C(=O)c1ccc(Br)cc1	10.5%	26.7µM*	?	-4.4%
Cc1cc(C)c2c(=O)[nH]c(SCC(=O)Nc3cccc(S(=O)(=O)N(C)C)c3)nc2n1	nt	-5.5%	11.4%	-11.3%
O=c1[nH]c(=O)n(C2CCCCC2)c(O)c1C1=Nc2ccccc2SC(c2ccccc2)C1 (stereo not given)	nt	nt	-21.0%	8.7%
COCCN1C(=O)[C@H]2CN(Cc3cc(Br)ccc3F)C[C@H]2C1=O	nt	nt	14.5%	nt
Cc1cccnc1NC(=O)CCC(=O)c1cccs1	nt	-14.3%	237.7%	-6.0%
O=C(CNCCc1ccc(F)cc1)Nc1cc(F)ccc1F	63.1µM*	-4.8%	-15.0%	15.7%
CCCCCOCC1CC(C/C(C)=N/Nc2nc(-c3ccccc3)cs2)C(=O)O1 (stereo not given)	70.8µM*	21.2µM*	0.0%	?
SMILES	Sfp inh	PLK1 PBD block	ALOX12 inh	VDR inh
O=C(O)c1c2c(nc3ccccc13)/C(=C/c1ccc(O)cc1)CC2	-21.2%	18.9µM*	?	-7.1%
CCOC(=O)C1=C(C)N=c2s/c(=C\c3ccc(OCC(=O)O)cc3)c(=O)n2C1c1ccc(Cl)cc1 (stereo not given)	-3.0%	10.3%	?	79.4µM*
O=C(Cc1ccccc1)N1CCNCC1	18.9%	4.2%	22.2%	5.7%
O=C(Cn1cccc1C(=O)c1ccccc1)NCCc1ccc(Cl)cc1	8.5%	23.8µM*	-1.0%	-17.1%
CN(C)c1ccc(-c2sc(Nc3ccccc3)n[n+]2-c2ccc(F)cc2)cc1	-10.2%	12.8%	44.7µM*	-14.3%
Cc1ccc(C)n1-c1ccc(C(=O)NCc2ccncc2)cc1	2.3%	-27.1%	0.3%	11.8%
C=C(C)c1cccc(C(C)(C)NC(=O)N2CCCCC2CC)c1 (stereo not given)	20.3%	-4.7%	-28.2%	-4.5%
O=C1Nc2cc(C(=O)NCCCN3CCCC3)ccc2S/C1=C/c1ccccc1F	-28.1%	-3.7%	7.3%	-12.8%
